VDR inhibitor: Inhibitors of the vitamin D receptor (VDR): qHTS; VDR-SRC2-3 peptide fluorescence polarization, 2 h; Potency, µM, without a hit: max response, negative = inhibition, actives largely listed as inhibitors; actives 0.93% (n = 400,000); also: % is scaled to controls: 0 for no effect and ±100 for the full control effect
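Measured by FP: displacement of SRC2-3 coactivator peptide from VDR by library compounds, following a two-hour ambient incubation.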
S-ASM inh: Inhibitors of Secretory Acid Sphingomyelinase (S-ASM): qHTS | placental ASM, HMU-PC fluorogenic substrate, 60 min | Potency, µM (top dose mostly 57.5 µM), without a hit: at the highest dose activity change, negative = inhibition, hits mostly inhibitors | actives 0.006% (n = 340,000)
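Fluorescence read-out (Ex 386 nm, Em 447 nm) after stopping the reaction at pH 10. Enzyme: ASM from human placenta; substrate HMU-PC0, 9 uM final; 60 min, 37 °C. Compound preincubation 10 min, ambient temperature.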
PLK1 PBD block: qHTS for Inhibitors of PLK1-PDB (polo-like kinase 1 - polo-box domain): Primary Screen; Serine/threonine-protein kinase PLK1 (Homo sapiens), P53350; Plk1 PBD binding of FITC phosphopeptide, fluorescence polarization; Potency, µM, for the others: max response, negative = inhibition, usual class: inhibitors; actives 2.8% (n = 360,000); AID 720504, 2013; also: series mostly up to about 57 µM; % is scaled to controls: 0 for no effect and ±100 for the full control effect; nearly all actives have a fitted effect of over 65% in size
Pin1 inh: qHTS Assay to Find Inhibitors of Pin1; actives 0.009% (n = 390,000); Potency, µM (titrated, usually from 115 µM), inactives show top-dose activity, negative = inhibition, most hits filed as inhibitors; Pin1 FP peptide displacement, HiFluor488, 10 min; Peptidyl-prolyl cis-trans isomerase NIMA-interacting 1 (Homo sapiens), Q13526; active = well fitted inhibition curve with a large enough effect in the polarisation, with a control signal flat, not every such curve was filed as active; inconclusive = small, poorly fitted or top-dose-only effect, or effect the other way, or a change in a side signal; inactive = no such curve, though single readings can be large or run the other way; the % refers to the polarisation; also: % is scaled to controls: 0 for no effect and ±100 for the full control effect
Target sequence (Q13526 whole entry, looked up): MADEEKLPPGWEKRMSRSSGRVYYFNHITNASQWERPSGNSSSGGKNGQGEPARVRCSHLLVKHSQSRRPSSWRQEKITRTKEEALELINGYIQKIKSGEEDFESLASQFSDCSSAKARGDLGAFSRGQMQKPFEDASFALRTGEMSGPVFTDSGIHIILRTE
TDP1 inh: qHTS Assay for Inhibitors of Tyrosyl-DNA Phosphodiesterase (TDP1); actives 0.28% (n = 350,000); Tyrosyl-DNA phosphodiesterase 1 (Homo sapiens), Q9NUW8; recombinant TDP1, AlphaScreen DNA substrate cleavage; Potency, µM (series often up to 130 µM), for the others: top-dose activity change, negative = inhibition, usual class: inhibitors; also: % is scaled to controls: 0 for no effect and ±100 for the full control effect; nearly all actives have a fitted effect of over 40% in size
Target sequence (Q9NUW8 whole entry, looked up): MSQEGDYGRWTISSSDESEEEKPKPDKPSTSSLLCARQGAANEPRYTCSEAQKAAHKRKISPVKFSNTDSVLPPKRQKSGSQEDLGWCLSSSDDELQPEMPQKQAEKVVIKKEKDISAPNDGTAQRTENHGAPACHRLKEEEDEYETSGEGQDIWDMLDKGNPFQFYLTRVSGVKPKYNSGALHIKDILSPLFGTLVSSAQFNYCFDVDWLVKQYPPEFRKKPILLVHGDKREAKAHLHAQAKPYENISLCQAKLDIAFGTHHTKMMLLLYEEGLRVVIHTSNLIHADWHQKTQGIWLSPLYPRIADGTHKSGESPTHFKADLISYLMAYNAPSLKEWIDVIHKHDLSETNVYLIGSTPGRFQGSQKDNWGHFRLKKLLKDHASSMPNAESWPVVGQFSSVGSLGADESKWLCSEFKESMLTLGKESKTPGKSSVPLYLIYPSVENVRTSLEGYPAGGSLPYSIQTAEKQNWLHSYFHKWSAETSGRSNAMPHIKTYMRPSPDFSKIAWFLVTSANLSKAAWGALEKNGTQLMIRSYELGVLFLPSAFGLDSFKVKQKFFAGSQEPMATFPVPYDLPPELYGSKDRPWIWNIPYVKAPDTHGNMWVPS
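Compounds were preincubated with Tdp1 (1 nM final) for 15 min at room temperature before substrate (15 nM final) started a 5 min reaction; beads (10 ug/ml final) were then added for 10 min before AlphaScreen detection.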
Tb PFK inh: qHTS Assay to Find Inhibitors of T. brucei phosphofructokinase | ATP-dependent 6-phosphofructokinase (Trypanosoma brucei brucei), O15648 | T. brucei PFK, ADP-Glo luminescence | Potency, µM (series often up to 57.5 µM), for the others: top-dose activity, negative = inhibition, most hits filed as inhibitors | actives 0.17% (n = 330,000) | AID 485367, 2010;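 also: 0% = uninhibited 1x PFK enzyme wells and -100% = no-enzyme wells; nearly all actives have a fitted effect of over 60% in size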
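Activity is normalized to no-enzyme wells (full inhibition) and 1.25 nM enzyme wells (no inhibition). Reaction: 0.5 mM F6P, 0.1 mM ATP, 45 min RT, ADP-Glo luminescence; concentration-response curves fitted and classed by quality.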
An asterisk follows results filed as active; ? = inconclusive; / = not tested or not shown; ! = not confirmed by another sample; [ ] = dose if it differs, or a comment. A selection: hits, their analogues and other compounds. The true share with any hit is near 3.1%. Unless noted, calls follow the shape of the dose curve; as a rule, active = well fitted curve in the direction sought with a large enough effect; inconclusive = small, poorly fitted or top-dose-only effect, or another doubt; inactive = no such curve, though single readings can be large; an effect the other way counts as inactive or inconclusive. Potency is read from the fitted curve at half-maximal effect.

SMILES	VDR inhibitor	S-ASM inh	PLK1 PBD block	Pin1 inh	TDP1 inh	Tb PFK inh
CC(C)c1ccc(S(=O)(=O)N2CCN(C(=S)NCc3ccco3)CC2)cc1	?	-2.3%	21.2µM*	30.7%	5.6%	-1.5%
COc1ccccc1-c1nnc(SCC#CCOC(=O)c2ccc(F)cc2)o1	/	/	/	-3.9%	-4.5%	/
CC1=C(c2ccc(C)cc2)S(=O)(=O)N(Cc2ccc(C(=O)NCc3cccc(C)c3)cc2)C1=O	8.2%	/	/	-7.9%	7.1%	/
C=C1C(=O)C23C(O)C1CCC2C12CCCC(C)(COC(C)=O)C1C(O)C3(O)OC2 (stereo not drawn)	25.1µM*	5.5%	15µM*	-0.8%	/	/
CN1C(=O)c2oc3ccccc3c(=O)c2C1c1ccncc1 (stereo not drawn)	79.4µM*	25.3%	26.7µM*	-0.1%	7.4%	?
CN(C)Cc1ccccc1-c1ccc2ncnc(N(C)C)c2c1	-3.8%	/	/	/	/	/
CCC(C)NC(=O)c1ccc2nc(Cc3ccccc3)oc2c1 (stereo not drawn)	9.6%	/	/	-5.1%	-3.0%	/
CCN(C(=O)CSc1nc2ccccc2c(=O)n1-c1cccc(C)c1)C1CCS(=O)(=O)C1 (stereo not drawn)	-13.8%	3.8%	26.7µM*	-0.8%	-4.6%	0.4%
O=C(Nc1nc(-c2ccccn2)cs1)c1ccccc1-n1cnnn1	?	0.5%	3.77µM*	-1.2%	5.1%	-1.8%
CCCCN(C(=O)COC(=O)c1nc2nc(C)cc(C)n2n1)C1CCS(=O)(=O)C1 (stereo not drawn)	-23.0%	-1.1%	-9.1%	-1.5%	-0.3%	-0.3%
CCOC(=O)C(=Cc1ccc(OCc2ccc([N+](=O)[O-])cc2)c(OC)c1)C(=O)OCC	79.4µM*	-4.4%	-3.7%	-1.1%	2.1%	-6.0%
NC(=O)c1c(NC(=O)c2cc(-c3ccc(F)cc3)on2)sc2c1CCCC2	56.2µM*	/	/	-1.2%	-6.4%	/
Cc1ccc(NC(=S)N/N=C2\CC3CC=CC23)c(C)c1 (stereo not drawn)	?	3.6%	?	1.8%	-3.7%	-19.9%
O=C(NCc1ccc(F)cc1)C1CCN(C(=O)c2ccc(-n3ccc4ccccc43)s2)CC1	6.8%	/	/	33.7%	2.6%	/
Cc1cccc(C(=O)NNS(=O)(=O)c2ccccc2[N+](=O)[O-])c1	-0.2%	-6.1%	?	5.6%	-4.4%	5.1%
C=CCN1C(c2ccccc2)=CS/C1=C(/C#N)c1nnc(N2CCOCC2)n1-c1ccccc1	-4.8%	-1.0%	21.2µM*	0.6%	0.0%	1.9%
COc1ccc(-c2coc3cc(O)ccc3c2=O)c(O)c1O	50.1µM*	/	/	/	/	/
CCc1ccc(CNC(=O)C2CCN(S(=O)(=O)N3CCCC3)CC2)cc1	-2.1%	0.7%	-9.1%	-9.6%	0.2%	1.8%
COc1ccc(CCNC(=O)CSc2cn(CCNC(=O)c3ccccc3F)c3ccccc23)cc1OC	17.1%	/	/	-1.3%	9.7%	/
CCN1CCN(CCCN(Cc2ccco2)C(=S)Nc2cc(Cl)ccc2C)CC1	-16.2%	4.5%	23.8µM*	-7.7%	1.2%	-5.8%
CCNc1ccc(Br)cc(C(=O)/C=C/c2ccc3c(c2)OCO3)c1=O	89.1µM*	-13.2%	?	-20.6%	-13.3%	0.7%
Cc1ccc(S(=O)(=O)N2[C@@H](c3ccccc3)C(C(=O)O)=CC[C@H]2c2ccc(Cl)cc2)cc1	?	-7.7%	23.8µM*	-13.3%	0.3%	0.0%
CCc1cc2c(SCC(=O)N3CC(=O)Nc4ccccc43)ncnc2s1	?	-0.8%	26.7µM*	10.3%	0.6%	0.0%
O=C(O)CN1C(=O)/C(=C\c2ccccc2OCc2ccc(Cl)cc2Cl)SC1=S	?	4.7%	26.7µM*	/	1.6%	-19.0%
CCOC(=O)C(=Cc1ccc(Br)cc1)C(=O)OCC	10µM*	-0.2%	16.8µM*	-0.7%	2.9%	-1.4%
SMILES	VDR inhibitor	S-ASM inh	PLK1 PBD block	Pin1 inh	TDP1 inh	Tb PFK inh
Clc1cc(Cl)c(OCC#CI)cc1Cl	2.82µM*	/	/	/	/	/
C=CCn1c(SCC(=O)Nc2cc(Cl)ccc2C(=O)O)nc2sc(C)c(C)c2c1=O	-16.7%	8.2%	23.8µM*	-15.4%	0.1%	-6.0%
Nc1ccc(O)c(-c2nc3ccccc3s2)c1	-19.1%	8.8%	-28.9%	1.1%	?	3.2%
CCCCn1c(O)c(N=NC(=O)c2ccco2)c2ccccc21	50.1µM*	-10.1%	18.9µM*	0.6%	0.0%	2.9%
O=C1c2ccc(Oc3cccc([N+](=O)[O-])c3)cc2C(=O)N1c1ccccn1	?	0.4%	10.6µM*	-14.4%	-7.5%	27.1%
COc1ccc(OC)c(/C=C2\S/C(=N/NC(=O)c3ccc4ccccc4c3)NC2=O)c1	-6.6%	/	?	?	5.4%	-1.4%
c1ccc(-c2cccc(N3CCCC4(CCNCC4)C3)c2)cc1	50.1µM*	/	/	/	/	/
Cc1cc(C)n2nc(-c3cccc(Br)c3)cc2n1	10.3%	-1.8%	-6.9%	9.2%	/	-2.1%
COc1ccc(CNC(=O)NCc2ccc(OC)c(OC)c2)cc1OC	3.9%	0.5%	-6.3%	0.7%	0.0%	-2.7%
COc1ccc(S(=O)(=O)Nc2ccc3c(c2)N(C(C)=O)CCC3)cc1F	6.4%	/	/	1.0%	6.2%	/
CCOCCOC(=O)C1=C(C)N(C)C(=O)NC1c1ccccc1Cl (stereo not drawn)	-7.3%	1.9%	3.5%	0.1%	4.8%	-1.4%
CCOC(=O)C1CCCN(C(=O)Cc2ccc(C)cc2)C1 (stereo not drawn)	4.5%	5.2%	26.7µM*	2.6%	5.3%	0.6%
COc1cccc(C(c2c(O)nc(SC)n(C)c2=O)c2c(O)nc(SC)n(C)c2=O)c1	9.6%	-0.3%	-26.5%	-5.0%	-10.5%	0.0%
Cc1cccc(-c2cc3nc(C)cc(C)n3n2)c1	-0.7%	8.0%	21.2µM*	7.5%	6.0%	-6.8%
